# In all, about 59,000 sequences were measured (the read-out: median about -0.00055, lowest 2% from about -2 on). This excerpt belongs to a sample that is enriched for the lowest values.
# Experiment: Identification of proteins required for the processing of the EWS-FLI1 nascent transcript;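 further: robust z of luciferase light less the median z of siRNAs with the same seed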
# Settings: TC32 Ewing sarcoma NR0B1-luc vs CMV-luc (EWS-FLI1 target promoter against control promoter), 48 h; screened at 20 nM (by protocol)
# How it was run: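 Three siRNAs per gene, each in a separate well at 20 nM, were transfected into TC32 cells bearing either reporter construct. Luminescence was measured two days on, and per-gene comparison relied on seed-corrected Z values.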
row,Sequence,seed-corrected z-score
1,AUAGUUACAGAGGCAAGAG against MESTP3,1.98
2,ACUGCUUUGACAUCUGGGC against SNF8,-0.699
3,UAUCUAAUUUUGGAAUCUC against VRK1,-0.281
4,UAUAGAACAAGGUAAAUCC against MTF2,0.208
5,UUUAUCACCAGGUUAAGCC against GLUD1,-0.205
6,UUUGCUCCCACCAAAUACC against KLHDC1,1.18
7,UAUGUAACAGGAUCCUGCC against RFC1,0.0202
8,UCAUGUACGGCCUCUUCCC against CCDC8,0.173
9,UACAAGUCAAGCUCUCACA against LOC727799,-0.236
10,UUAGCUGCAACUGGAAGGU against TEX13B,-3.82
11,UUCUAUCAAAUAUCCUUUG against LOC400940,-0.132
12,UGUUUCUCUGACUUGAGUG against IFI27L2,-2.28
13,UACAGAUAAACGAUGAUGC against TMEM104,-0.0479
14,UGUAGUAACAGAGCCACGC against PPY,0.227
15,UAGCUUGAUAAUAACCAGC against EMC8,0.529
16,AGAGUGUCAAGCAGCAUGG against EEF1A1P33,-2.33
17,AAAUGUACAGGGAUCCAGG against ACCSL,-2.2
18,UGUACUUUGGAACUAGUCC against ENKUR,0.00323
19,AUGGGUAAGAUGUAUGUUG against ZFAND1,-0.296
20,UAACUGUUCACCGCGUCCA against LINC01530,-0.696
21,UUCCAGAAAAAGCCGCACG against PLD6,-0.608
22,UUGGGAAGCAGGUGCAUGC against LAIR1,-2.03
23,UUUCGUUCUUACGAGAUCC against PKHD1L1,1.16

row,Sequence,seed-corrected z-score
1,UUCGAUCAAAAUACAAGGC against GLDN,-0.856
2,UCAUAGUCCACGAGUUUCC against BIN2,0.142
3,UAAACCUCCACCUAAGAGC against ELP4,0.275
4,UCAUUUUCGACCACCUUUC against WBSCR16,-0.738
5,UUCGAACUAAGGCACGAGC against ABCB5,-0.392
6,UUGGUGAAUAAAUAUCAUC against ZBTB25,0.411
7,AUAGCUGCGAACAAAGGCC against ZNF404,-6.09
8,UAAGUCAGGAUAUUCGCUC against CRELD2,-1.22
9,UUAAGAGUGACUCAAUUUG against MGAT2,-0.219
10,ACCUUGACCACACUUAUUU against VSTM2L,-1.03
11,UCCAGUUCCAGAACUAUCU against HES2,0.537
12,UUAUAAAAUUUGGUGAUGG against CNNM2,-2.17
13,UUUUCUAAUAUGCUAACUG against BMP8A,-0.422
14,GAAUUUCAGCCGUAGCACG against TMUB1,-2.19
15,ACAAUGGAAAGCACCUUCC against RINL,0.198
16,UGAUGCACCAUCACAGUCU against SUSD6,0.212
17,UUAGCAACCACGGACACUG against ACR,0.604
18,UCAGCUAACUCUGUCUCUG against SNX19P3,-0.302
19,UUAGUCCAGAGGUUUCAUC against PCAT18,-0.77
20,UAAGUUGCGAGCGUAGUGG against GAL3ST4,-3.11
21,UACUCGUACACUUCCAUGC against THBS3,1.22
22,UCCUGGAUUGGGAAGGUGC against C9orf172,-0.383
23,UCAAUGUUCACCACACGGC against PLEKHH1,-2.41

row,Sequence,seed-corrected z-score
1,AGAUCAAUUAGUAAUCCUC against CHM,-0.298
2,UUUAGAUCUAGAAUUACAC against SPESP1,-0.539
3,UUGAUGUACAGAUACCAGG against BTBD18,-2.42
4,UCUGUUACUUCUGGUUUGC against BAAT,-0.229
5,UCCAGGUUUAUAUAGGUUG against MT1X,-7.89
6,AUACUUGCAAACAAACUCC against RREB1,-1.3
7,UGUUCAGUUGCUAAAAUGG against KLRC1,0.773
8,UCCGUUUCCACAUAUCUAC against SUPT20H,-0.175
9,UUUUCAGUCUCACUAGUUU against MIPEPP3,0.623
10,UCAUUUCGCACAGCUUCCU against RARG,0.369
11,UAUGGUUAGACCGCUUUCG against KIAA0408,0.0809
12,UUUUGUAUGUAGACAUUGG against DEFB135,-0.8
13,UAUGGAAAAAUUAAUCUGU against RAC1,-0.118
14,UUCCGGAUUACACCAGUGC against FAM171A2,0.108
15,UCUGUUUCCAUUGCGUUCU against FLJ41278,-0.527
16,UGUCUAAUAAACAAGUUAC against DNA2,-0.418
17,UGUAGGUGUAGGCUGUUCG against RFX2,-4.23
18,AUAGAAGUCAACCUCAUUC against CASQ2,0.181
19,AAUGGUAAACUUGAUUUCA against TP53I11,0.091
20,AUUGCAGUCACGAUGAUGG against OR52I2,-1.16
21,UUCUGCAUCAUAAUUGUCG against ADPRHL1,-0.679
22,UGUCAUUUUUCUUCGGUUC against PWP2,0.885
23,UUCGUGUAGACUGACCUUC against LRCH1,-9.4

row,Sequence,seed-corrected z-score
1,UAUGGUAAUAGUCCUCCAG against FNDC9,-0.0743
2,UAUUGUCAAAUGAAGGUGG against TREML1,0.93
3,AUAUCGAACAGUUUGGUAC against CTDNEP1,0.928
4,UACGGGUGCAGUAGUGGUG against RGR,-0.158
5,UUAUGAUCCAGGUAGAGGA against INHBE,0.817
6,UUAGGUGCACCAGUAAGAG against PEX2,-1.19
7,UUUGGUAGAAAAUUGCAGA against FJX1,-0.707
8,UAUCUUCAGAUCGCUGUAC against ANKFY1,0.715
9,AUAGGCUUCGUUAAUGAGC against YJEFN3,1.04
10,UCUGUCAUCUUUUUGGGUG against PSMD8,-4.18
11,AAGGCAUCCAAGAAGCUCC against KCNK6,0.0975
12,UUCUGUCCAAUUGUCGCUG against JTB,-0.0311
13,UACUUGACUGAAAUGUCUC against ZNF829,-0.616
14,UAAAUGACAGAAGCCGUUG against SUCLG1,-0.0373
15,UAGUUGUCGACGAGCACGC against MUC5AC,-2.79
16,UUCUUGCCUAGACAGCACC against JAK1,0.139
17,ACGGUUUCAAUAUCUAACG against FAM160B1,-14.4
18,UACCCAUAUAUUUAAAGCC against PQLC3,0.395
19,UUCUUACUCCAAUAUCUCC against WWC2,-0.0295
20,UUCAAAAACCACGAUGUUG against CLDN8,0.491
21,UUGUUAACCAAGACAACGC against SNAPIN,0.13
22,UUUUUGGUCACCGGUUGCC against GRK5,-0.48
23,UCUAGAUCACCAAACAUCA against OR1N1,0.571

row,Sequence,seed-corrected z-score
1,UUUCGUCAACAGUUCAAUC against USP34,-0.287
2,UGAGUCAAAUGUUCUUUGG against KLF16,0.422
3,CUGCUUCUGAGCGUUUGCG against MED14OS,-2.09
4,UCCGGAUACACUUCACUAC against ANXA6,-0.467
5,UAAGAAAUGAUGCUCAAUG against LMAN1L,-0.257
6,AAAGCUCUUCUAAUGAUAG against CMPK2,1.05
7,UGAUCUCAGUCCUCGCUGC against LINC01118,-0.476
8,UCUCGUAGAACAUUGCUGG against VPS53,-0.933
9,UCUGCGUACUCAUCCAUCC against GALNT10,0.408
10,UCCCAACCCAGUCAUAACC against BEST3,0.332
11,UUUGUCAUUACCCGAACUG against RNASE11,0.455
12,AGACAUAACACCUUCUUCA against RPL10A,-2.86
13,UCUUUAUCACGGUCAAAUG against GPALPP1,-0.108
14,UGAGUUUCGAGAGCACAGU against MID1IP1,-3.02
15,AAACAGACCACCUCGUAGG against MTUS2-AS1,0.795
16,UCUUAGUUUCCAACGAUCC against SZT2,-0.791
17,UUUCUUUUCGGCUCUAGGG against NKX2-5,-1.12
18,UGAUAUUUUGGUGCGUUGU against FBXO45,0.68
19,UAAUGUCCCAAUCGUAUUG against UXS1,0.872
20,UGUGGUUGAAGAGGCUUGU against TMEM39B,-2.3
21,UUUGAAAUUUGUCAGGUCU against PQLC2L,-0.634
22,UUACGGACAUCCGAUCUUC against DPYS,-0.0377
23,UCUUCUUCCAGUAUAAGGC against KITLG,0.53

row,Sequence,seed-corrected z-score
1,UUACGGUACUUGGUCUCGC against NRAP,-1.11
2,UACUUUACGUUCUUCGAUC against PAGE4,0.246
3,UAACAUACUGGUCCCAUUG against PCTP,-1.08
4,AAAGUACUCCGUAUUUCCC against SLC35D2,-1.42
5,UAUCUAGCAGCUCUCCCAG against AMHR2,0.151
6,UUUUGGACCGCUGCACCUG against CBY3,0.744
7,UUCGGUUGAACCUUGUCUG against ORC2,-0.39
8,AUCUGGUUUACGGUUAUUC against MEF2C,-2.53
9,UAUGCAUAAACGGUCUUCA against SH3BGR,-0.25
10,UAAGGCUCCAGCAUAACAG against MIR924HG,0.428
11,UUUAGAGGCAGGGAGAAGC against MT1XP1,-2.16
12,UUAAUGAACACAAGCAUGU against RPL23AP14,0.756
13,UCCAGUAAAAGGCUGAGCG against LGI1,-3.39
14,UUCCUGAGUUCUUUCGUCC against DYRK1B,-0.484
15,UUGGGUUCUACAAGCUUCC against SDE2,-0.135
16,AACAUAGCUAAAAUGAUCC against CLMN,-2.28
17,AGAGUUUCCUGAGUCUUCU against TPD52L2,-2.41
18,UGAUUAUUAGGUACUACCC against RCN2,-2.4
